According to PubChem BioAssay AID434927 (Sanford-Burnham Center for Chemical Genomics, 2010):
Unmarked numbers belong to inactive results. The source made the active and inactive calls.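 The calls were made as follows: active = inhibition above about 23% in any of six single-dose repeats (limit read from the data); inactive = the rest.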

Target: Intestinal-type alkaline phosphatase (Homo sapiens) (UniProt P09923)
Experiment: suppression of intestinal alkaline phosphatase activity – biochemical, luminescence, single concentration, uHTS hits, confirmation (AID 434927);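 also: plate controls were DMSO wells with enzyme for no effect and wells lacking enzyme for full effect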
Details: purified human IAP, CDP-Star luminescence, 30 min; at 8.3 µM; stronger effect = higher value

Chain of Intestinal-type alkaline phosphatase (Homo sapiens) (P09923 whole entry, looked up): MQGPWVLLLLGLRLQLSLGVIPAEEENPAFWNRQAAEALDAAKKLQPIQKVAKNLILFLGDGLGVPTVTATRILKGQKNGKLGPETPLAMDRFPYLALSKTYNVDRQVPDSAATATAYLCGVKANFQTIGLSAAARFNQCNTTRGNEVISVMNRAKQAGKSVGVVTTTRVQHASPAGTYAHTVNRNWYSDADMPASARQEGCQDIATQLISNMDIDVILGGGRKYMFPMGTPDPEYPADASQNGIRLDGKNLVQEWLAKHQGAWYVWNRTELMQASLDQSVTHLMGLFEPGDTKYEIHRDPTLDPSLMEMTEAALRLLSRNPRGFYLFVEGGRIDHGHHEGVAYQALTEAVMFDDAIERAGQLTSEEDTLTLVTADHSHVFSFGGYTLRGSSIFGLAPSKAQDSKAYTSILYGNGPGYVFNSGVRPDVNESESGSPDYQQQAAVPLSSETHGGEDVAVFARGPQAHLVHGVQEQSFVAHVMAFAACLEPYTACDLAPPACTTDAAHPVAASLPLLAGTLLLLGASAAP

Question: For NC(=O)c1ccc(NC(=O)C2CCCC2)cc1, which inhibition is on record?
Answer: The inhibition was -40.2%.

Question: Which inhibition does the source give for O=C(CCNS(=O)(=O)c1ccccc1C(F)(F)F)NNC(=O)c1csc(N2CCOCC2)n1 here?
Answer: The inhibition was 0.0741%.

Question: O=C(O)C1OC(Oc2c(-c3ccc(O)c(O)c3)oc3cc(O)cc(O)c3c2=O)C(O)C(O)C1O (centres undefined) was tested. Which inhibition did it give?
Answer: Its inhibition is 32.1% (active).

Question: Which inhibition does the source give for Cc1ccc(NC(=O)NNC(=O)c2cc3ccccc3cc2O)cc1 here?
Answer: The inhibition was -69.5%.

Question: CCn1nc(C)c(CN2CCC(C(=O)Nc3cccc(-c4cccc(F)c4)c3)CC2)c1C was tested. Which inhibition did it give?
Answer: The inhibition was 50.7% (active).

Question: How did the inhibition turn out when Cc1cc(C(=O)NNC(=O)COc2c(C)cc(Br)cc2C)n[nH]1 was run?
Answer: The inhibition was -0.057%.

Question: For Cc1nn(C)c(C(=O)NNC(=S)NCc2ccccc2)c1Cl, which inhibition is on record?
Answer: Its inhibition is -141%.

Question: Which inhibition does the source give for O=C(NN1C(=O)CSC1=S)C(=O)NN1C(=O)CSC1=S here?
Answer: Its inhibition is 73.8% (active).

Question: CCCCOc1cccc(C2/C(=C(\O)c3ccc4c(c3)OCCO4)C(=O)C(=O)N2CCN2CCOCC2)c1 (centres undefined) was tested. Which inhibition did it give?
Answer: Its inhibition is -90.6%.

Question: Which inhibition does the source give for N#CCN1C(=S)N=C(Nc2cccc(Cl)c2)C12CCCCC2 here?
Answer: The inhibition was -55.5%.

Question: For O=C(Cc1ccc(Cl)c(Cl)c1)NNC(=S)NCC1CCCO1 (centres undefined), which inhibition is on record?
Answer: The inhibition was -97.6%.

Question: O=c1c2cc(O)c(O)cc2oc2cc(O)c(C3OC(CO)C(O)C(O)C3O)c(O)c12 (centres undefined) was tested. Which inhibition did it give?
Answer: Its inhibition is -148%.

Question: C=CCN1C(=O)/C(=C\C=C2\N(C)c3ccccc3C2(C)C)SC1=S was tested. Which inhibition did it give?
Answer: The inhibition was -267%.

Question: How did the inhibition turn out when Cc1cc(NC(=O)c2ccc(N3C(=O)C4C5C=CC(C5)C4C3=O)cc2)no1 (centres undefined) was run?
Answer: The inhibition was -161%.

Question: How did the inhibition turn out when O=C1Nc2ccc(Br)cc2C12NNc1ccccc1O2 (centres undefined) was run?
Answer: Its inhibition is 35% (active).

Question: O=C(CCN1C(=O)/C(=C/c2ccccc2Cl)SC1=S)NNC(=O)c1ccccc1O was tested. Which inhibition did it give?
Answer: The inhibition was 62.3% (active).

Question: Which inhibition does the source give for Cc1ccsc1C(=O)NNC(=S)NC1CCCCC1 here?
Answer: The inhibition was 49.4% (active).

Question: With c1ccc(-c2nnc(CN3CCC4(CC3)OCCO4)o2)cc1 as the compound, how does the inhibition read?
Answer: Its inhibition is 29.7% (active).

Question: Which inhibition does the source give for CCn1c2ccccc2c2cc(NC(=O)c3coc(=O)c(Br)c3)ccc21 here?
Answer: The inhibition was 39.2% (active).

Question: How did the inhibition turn out when COC(=O)CN1C(=O)C(O)(CC(=O)c2ccc(C)cc2)c2ccccc21 (centres undefined) was run?
Answer: The inhibition was 45.9% (active).

Question: Cc1cccn2c(=O)c3cc(C(=O)NC4CCCC4)c(=N)n(C4CCCCC4)c3nc12 was tested. Which inhibition did it give?
Answer: Its inhibition is -122%.

Question: For Nc1c(N2CCCC2)cc(Cl)c2nonc12, which inhibition is on record?
Answer: The inhibition was 41.3% (active).

Question: How did the inhibition turn out when CN(C)c1ccc2nc3c(=O)[nH]c(=O)nc-3n(CC(O)C(O)C(O)CO)c2c1 (centres undefined) was run?
Answer: The inhibition was -87.3%.

Question: For COc1cc(/C=C2\SC(=S)N(N(C)c3ccccc3)C2=O)ccc1O, which inhibition is on record?
Answer: Its inhibition is 60.4% (active).

Question: Which inhibition does the source give for CN(C)c1ccc(N=Nc2ccccc2Br)cc1 here?
Answer: Its inhibition is -104%.

Question: With O=C1Nc2ccccc2/C1=N\N=C\c1ccc(O)c(O)c1 as the compound, how does the inhibition read?
Answer: The inhibition was 61.5% (active).

Question: How did the inhibition turn out when CCOc1ccc(CC(=O)NNC(=S)NCCc2ccccc2)cc1 was run?
Answer: The inhibition was 77.5% (active).

Question: With O=C(CCN1CCN(Cc2ccccc2)CC1)NNC(=O)Nc1cccc(C(F)(F)F)c1 as the compound, how does the inhibition read?
Answer: The inhibition was -0.057%.

Question: Which inhibition does the source give for CC(=O)Nc1cccc(C(=O)NNC(=O)c2n[nH]c(=O)c3ccccc23)c1 here?
Answer: The inhibition was -125%.

Question: For CCOc1cccc(OCCOCCOc2ccccc2C(C)=O)c1, which inhibition is on record?
Answer: The inhibition was -219%.

Question: With C#CCOCCOCCOCCNc1nc(N2CCN(C(=O)CCCCCCCCCCNC(=O)[C@H]([C@@H](C)CC)n3cc(CCCCN=C(N)N)nn3)CC2)nc(N2CCN(C(=O)CCCCCCCCCCNC(=O)[C@H](CO)n3cc(CCCSC)nn3)CC2)n1 as the compound, how does the inhibition read?
Answer: Its inhibition is 38.5% (active).

Question: For CN(C)S(=O)(=O)c1cccc(NC(=S)NNC(=O)c2cc3ccccc3cc2O)c1, which inhibition is on record?
Answer: The inhibition was 72.3% (active).

Question: For Cc1nc(Nc2nc3c(c(=O)[nH]2)CCC3)nc2ccccc12, which inhibition is on record?
Answer: Its inhibition is -77.6%.

Question: With CSCCC(NS(=O)(=O)c1ccccc1F)C(=O)NNC(=O)c1csc(N2CCOCC2)n1 (centres undefined) as the compound, how does the inhibition read?
Answer: Its inhibition is 72.3% (active).
